From publication PMC5700166

These sequences were tested against T1, GST-Dm-Relish (Drosophila melanogaster, UniProt Q94527 99-473) (assay: protein-binding microarray (PBM); PBM: ~300 nM protein, 6 mM HEPES pH 7.8, 80 mM KCl, 0.5 mM EDTA, 0.5 mM EGTA, 6% glycerol, 35 ng/ul poly-dIdC, 1% milk, 1 h, room temperature; Ap Aiptasia and Nv Nematostella (sea anemones) / Co Capsaspora / Aq Amphimedon (sponge) / Dm Drosophila / Hu human; RHD is the Rel homology domain; high values mean tight binding). Details: dsDNA, one strand shown.
T1 sequence: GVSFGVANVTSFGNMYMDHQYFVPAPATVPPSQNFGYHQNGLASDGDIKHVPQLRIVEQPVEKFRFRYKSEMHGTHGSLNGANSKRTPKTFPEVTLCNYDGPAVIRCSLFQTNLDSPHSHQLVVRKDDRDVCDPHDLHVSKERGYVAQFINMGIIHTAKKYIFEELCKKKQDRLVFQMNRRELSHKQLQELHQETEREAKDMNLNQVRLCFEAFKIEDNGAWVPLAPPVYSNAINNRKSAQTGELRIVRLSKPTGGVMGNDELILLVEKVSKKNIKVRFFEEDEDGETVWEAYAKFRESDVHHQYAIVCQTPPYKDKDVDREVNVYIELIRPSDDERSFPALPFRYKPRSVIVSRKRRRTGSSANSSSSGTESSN

Sequence | binding signal [z-score]
CCGATTAACATCACGGGAATCCCTGATGTTAATCGGGTCTTGATTCGCTTGACGCTGCTG | 10.1
CCGATTAACATCAGGAAAAACCCTGATGTTAATCGGGTCTTGATTCGCTTGACGCTGCTG | 6.52
CCGATTAACATCAGAACATTCCCTGATGTTAATCGGGTCTTGATTCGCTTGACGCTGCTG | 1.97
CCGATTAACATCAGGAAAACACCTGATGTTAATCGGGTCTTGATTCGCTTGACGCTGCTG | 3.1
CCGATTAACATCAGGGCAAACCCTGATGTTAATCGGGTCTTGATTCGCTTGACGCTGCTG | 1.14
CCGATTAACATCAGGGGGATAGATGATGTTAATCGGGTCTTGATTCGCTTGACGCTGCTG | 2.03
CCGATTAACATCACGGAAGTCCCTGATGTTAATCGGGTCTTGATTCGCTTGACGCTGCTG | 6.53
CCGATTAACATCAGGGAACGCCCTGATGTTAATCGGGTCTTGATTCGCTTGACGCTGCTG | 4.32
CCGATTAACATCAGGTACTTCCATGATGTTAATCGGGTCTTGATTCGCTTGACGCTGCTG | 5.93
CCGATTAACATCAGGTAATCACCTGATGTTAATCGGGTCTTGATTCGCTTGACGCTGCTG | 5.6
CCGATTAACATCAGGTAATTCCATGATGTTAATCGGGTCTTGATTCGCTTGACGCTGCTG | 4.41
CCGATTAACATCAGGGATTCTCATGATGTTAATCGGGTCTTGATTCGCTTGACGCTGCTG | 2.59
CCGATTAACATCAGGGAATTATATGATGTTAATCGGGTCTTGATTCGCTTGACGCTGCTG | 3.26
CCGATTAACATCACGAAAATCCCTGATGTTAATCGGGTCTTGATTCGCTTGACGCTGCTG | 6.19
CCGATTAACATCAAAAAAAGTCCTGATGTTAATCGGGTCTTGATTCGCTTGACGCTGCTG | 5.69
CCGATTAACATCAACCACCCCCTTGATGTTAATCGGGTCTTGATTCGCTTGACGCTGCTG | 2.48
CCGATTAACATCAGGAATCCCTATGATGTTAATCGGGTCTTGATTCGCTTGACGCTGCTG | 6.17
CCGATTAACATCAATACACCCCCTGATGTTAATCGGGTCTTGATTCGCTTGACGCTGCTG | 3.33
CCGATTAACATCAGGGACTTACCTGATGTTAATCGGGTCTTGATTCGCTTGACGCTGCTG | 7.96
CCGATTAACATCAGGGCCCCCCCTGATGTTAATCGGGTCTTGATTCGCTTGACGCTGCTG | 6.49
CCGATTAACATCAGAGTCCCCCCTGATGTTAATCGGGTCTTGATTCGCTTGACGCTGCTG | 5.14
CCGATTAACATCAGGAAATGCCCTGATGTTAATCGGGTCTTGATTCGCTTGACGCTGCTG | 1.68
CCGATTAACATCAGGAATAACCCTGATGTTAATCGGGTCTTGATTCGCTTGACGCTGCTG | 3.23
CCGATTAACATCAGGGACTCACCTGATGTTAATCGGGTCTTGATTCGCTTGACGCTGCTG | 7.74
CCGATTAACATCACGGACTTCCCTGATGTTAATCGGGTCTTGATTCGCTTGACGCTGCTG | 7.44
